Measured values: PubChem BioAssay (Tox21)
A number with no mark means an inactive call. Active and inactive are the calls of the source. Calls come from the whole dose curve; as a rule, active = well fitted curve in the direction sought with a large enough effect in the repeat runs; inconclusive = weak or mixed curves; inactive = flat fitted curve, though single readings scatter.

Assay: qHTS assay to test for compound auto fluorescence at 590 nm (red) in HEK293 cells (AID 720679)
Settings: red autofluorescence 540/590 nm; series mostly up to 91.3 µM
Summary of the method: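 Red channel, Ex/Em 540/590nm; signal expressed as equivalency to Rose Bengal sodium. HEK293, 2,000 cells/well, 10% dialyzed FBS; 23 nL compound pinned after 4-5 hr attachment; overnight 37C/5% CO2 before reading.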
% is set by controls: 0 for no effect and ±100 for the full control effect.

| SMILES | outcome | fluorescence, % of fluorescent control |
| --- | --- | --- |
| CCN(CCO)CCO | inactive |  |
| C=CCc1cc(OC)c2c(c1)OCO2 | inactive |  |
| CC(C)(C1CCC(O)CC1)C1CCC(O)CC1 (stereo not given) | inactive |  |
| COc1cccc(C=O)c1 | inactive |  |
| C=CC1(C)OC(=O)N(c2cc(Cl)cc(Cl)c2)C1=O (stereo not given) | inactive |  |
| CNC(=O)NC(O)C(Cl)(Cl)Cl (stereo not given) | inactive |  |
| COC(=O)[C@@H](N)CCCN/C(N)=N/[N+](=O)[O-] | inactive |  |
| CC(C)(O)C(Cl)(Cl)Cl | inactive |  |
| CCCC(C)(COC(N)=O)COC(N)=O | inactive |  |
| Cc1cc(OC(=O)N(C)C)nn1C(=O)N(C)C | inactive |  |
| CS(=O)(=O)Cl | inactive |  |
| NCC1(CC(=O)O)CCCCC1 |  | 0.0233% [at 18.6 µM] |
| COc1ccccc1OC | inactive |  |
| [P]#[In] | inactive |  |
| O=C(Cl)/C=C/C(=O)Cl | inactive |  |
| CCOC(=O)NC(C)(C)Cc1ccc(Cl)cc1 | inactive |  |
| O=c1[nH]oc2c1CCNC2 | inactive |  |
| O=C(Cl)C(Cl)(Cl)Cl | inactive |  |
| N#CN=C1SCCN1Cc1ccc(Cl)nc1 | inactive |  |
| CN(CCO)CCO | inactive |  |

| SMILES | outcome | fluorescence, % of fluorescent control |
| --- | --- | --- |
| COC(=O)c1ccccc1CS(=O)(=O)NC(=O)Nc1nc(OC)cc(OC)n1 | inactive |  |
| CCOC1Oc2ccc(OS(C)(=O)=O)cc2C1(C)C (stereo not given) | inactive |  |
| C[N+]1(C)CCCCC1 | inactive |  |
| Cc1ccc(-c2nc3ccc(C)cn3c2CC(=O)N(C)C)cc1 | inactive |  |
| COc1cc(CCN)cc(OC)c1OC | inactive |  |
| CC(=O)OCC1=C(C(=O)O)N2C(=O)[C@@H](N)[C@H]2SC1 |  | 0.0847% [at 18.6 µM] |
| O=P(O)(O)c1ccccc1 | inactive |  |
| Oc1ccc(Cc2ccc(O)cc2)cc1 | inactive |  |
| C=C1CC[C@@]2(O)[C@H]3Cc4ccc(O)c5c4[C@@]2(CCN3CC2CC2)[C@H]1O5 | inactive |  |
| CCC(C(N)=O)N1CCCC1=O (stereo not given) | inactive |  |
| CN(C)CCc1c[nH]c2cccc(OP(=O)(O)O)c12 | inactive |  |
| CCC1(c2ccccc2)C(=O)N(COC)C(=O)N(COC)C1=O | inactive |  |
| CCCCCCCCSC(=O)Oc1cc(Cl)nnc1-c1ccccc1 | inactive |  |
| CCOP(=S)(OCC)Oc1ccc(Cl)cc1Cl | inactive |  |
| O=[N+]([O-])CCO | inactive |  |
| BrCc1ccc(Br)cc1 | inactive |  |
| C[C@H](N)C(=O)c1ccccc1 | inactive |  |
| CCc1cc(OC)c(C[C@H](C)N)cc1OC | inactive |  |
| COC(=O)c1ccc(CBr)cc1 | inactive |  |
| CCN[C@@H](C)Cc1cccc(C(F)(F)F)c1 | inactive |  |
